# From the supplement of paper PMC7724964
# T1: ARID4A 568-634 Tudor-knot (domain begin residue: 568, domain end residue: 634), P29374
# T1 chain: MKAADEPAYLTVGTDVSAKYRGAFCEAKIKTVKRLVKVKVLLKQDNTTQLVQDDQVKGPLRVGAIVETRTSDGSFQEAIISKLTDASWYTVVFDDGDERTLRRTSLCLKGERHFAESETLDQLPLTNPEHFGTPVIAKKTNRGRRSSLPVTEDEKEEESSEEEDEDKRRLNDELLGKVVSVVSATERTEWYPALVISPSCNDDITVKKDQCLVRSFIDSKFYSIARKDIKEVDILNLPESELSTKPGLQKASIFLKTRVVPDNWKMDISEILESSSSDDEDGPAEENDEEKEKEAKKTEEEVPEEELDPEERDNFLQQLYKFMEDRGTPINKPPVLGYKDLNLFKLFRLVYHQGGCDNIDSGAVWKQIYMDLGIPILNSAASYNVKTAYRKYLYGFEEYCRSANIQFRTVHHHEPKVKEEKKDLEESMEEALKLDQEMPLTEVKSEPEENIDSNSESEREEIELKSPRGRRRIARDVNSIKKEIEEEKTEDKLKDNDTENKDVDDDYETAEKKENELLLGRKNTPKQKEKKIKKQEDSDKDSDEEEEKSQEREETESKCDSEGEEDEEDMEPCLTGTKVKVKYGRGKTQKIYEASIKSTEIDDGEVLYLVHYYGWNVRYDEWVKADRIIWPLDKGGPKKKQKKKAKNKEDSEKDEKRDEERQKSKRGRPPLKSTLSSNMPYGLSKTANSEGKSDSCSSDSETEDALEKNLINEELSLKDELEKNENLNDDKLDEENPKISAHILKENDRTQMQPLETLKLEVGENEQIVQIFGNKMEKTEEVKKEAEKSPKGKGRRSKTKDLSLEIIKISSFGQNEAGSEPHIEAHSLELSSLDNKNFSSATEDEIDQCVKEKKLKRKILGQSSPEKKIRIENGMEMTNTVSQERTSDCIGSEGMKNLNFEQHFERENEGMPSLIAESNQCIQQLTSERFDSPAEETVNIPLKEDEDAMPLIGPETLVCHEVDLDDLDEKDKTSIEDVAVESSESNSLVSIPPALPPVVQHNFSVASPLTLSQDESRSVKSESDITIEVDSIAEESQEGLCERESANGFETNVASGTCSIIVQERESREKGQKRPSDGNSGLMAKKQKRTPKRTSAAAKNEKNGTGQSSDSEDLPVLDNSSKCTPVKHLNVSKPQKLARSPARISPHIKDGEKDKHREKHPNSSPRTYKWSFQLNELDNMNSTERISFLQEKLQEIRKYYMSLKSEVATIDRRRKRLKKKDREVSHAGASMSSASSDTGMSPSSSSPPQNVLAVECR
# T2: SND1 650-910 TUDOR+SNase (domain begin residue: 650, domain end residue: 910), Q7KZF4
# T2 chain: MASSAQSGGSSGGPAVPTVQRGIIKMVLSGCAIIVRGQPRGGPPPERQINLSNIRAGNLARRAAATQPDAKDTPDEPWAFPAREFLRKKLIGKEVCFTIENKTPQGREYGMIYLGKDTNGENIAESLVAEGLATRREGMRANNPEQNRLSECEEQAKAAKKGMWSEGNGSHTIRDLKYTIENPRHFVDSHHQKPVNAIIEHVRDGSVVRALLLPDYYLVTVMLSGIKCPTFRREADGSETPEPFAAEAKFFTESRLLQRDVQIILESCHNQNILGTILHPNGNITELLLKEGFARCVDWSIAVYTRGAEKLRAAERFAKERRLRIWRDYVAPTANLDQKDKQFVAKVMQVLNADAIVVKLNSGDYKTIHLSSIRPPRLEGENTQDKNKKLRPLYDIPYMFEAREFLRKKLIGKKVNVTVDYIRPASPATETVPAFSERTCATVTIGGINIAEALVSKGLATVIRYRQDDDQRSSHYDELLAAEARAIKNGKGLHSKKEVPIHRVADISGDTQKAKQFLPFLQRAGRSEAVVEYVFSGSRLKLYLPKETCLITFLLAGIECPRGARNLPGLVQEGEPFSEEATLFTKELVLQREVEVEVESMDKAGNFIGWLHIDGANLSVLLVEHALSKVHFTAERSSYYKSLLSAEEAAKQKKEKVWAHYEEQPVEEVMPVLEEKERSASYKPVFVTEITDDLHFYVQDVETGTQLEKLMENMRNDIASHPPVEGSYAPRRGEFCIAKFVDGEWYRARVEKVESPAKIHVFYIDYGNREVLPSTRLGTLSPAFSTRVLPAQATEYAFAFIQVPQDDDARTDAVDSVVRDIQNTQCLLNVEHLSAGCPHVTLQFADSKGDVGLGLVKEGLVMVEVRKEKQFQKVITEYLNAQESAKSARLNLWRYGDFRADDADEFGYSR
# T3: ALDOA 1-364 Glycolytic (domain begin residue: 1, domain end residue: 364), P04075
# T3 chain: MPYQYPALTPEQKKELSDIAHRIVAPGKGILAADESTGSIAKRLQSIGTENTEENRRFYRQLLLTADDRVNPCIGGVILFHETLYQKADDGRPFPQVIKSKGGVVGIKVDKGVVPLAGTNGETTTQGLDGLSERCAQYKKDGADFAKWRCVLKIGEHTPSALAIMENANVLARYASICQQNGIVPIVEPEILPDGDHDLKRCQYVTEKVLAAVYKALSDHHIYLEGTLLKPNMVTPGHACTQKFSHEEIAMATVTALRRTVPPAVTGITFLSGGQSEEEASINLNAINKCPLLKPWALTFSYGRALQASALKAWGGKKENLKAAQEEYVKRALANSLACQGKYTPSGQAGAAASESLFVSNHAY
# T4: TDRD1 261-449 TUDOR (domain begin residue: 261, domain end residue: 449), Q9BXT4
# T4 chain: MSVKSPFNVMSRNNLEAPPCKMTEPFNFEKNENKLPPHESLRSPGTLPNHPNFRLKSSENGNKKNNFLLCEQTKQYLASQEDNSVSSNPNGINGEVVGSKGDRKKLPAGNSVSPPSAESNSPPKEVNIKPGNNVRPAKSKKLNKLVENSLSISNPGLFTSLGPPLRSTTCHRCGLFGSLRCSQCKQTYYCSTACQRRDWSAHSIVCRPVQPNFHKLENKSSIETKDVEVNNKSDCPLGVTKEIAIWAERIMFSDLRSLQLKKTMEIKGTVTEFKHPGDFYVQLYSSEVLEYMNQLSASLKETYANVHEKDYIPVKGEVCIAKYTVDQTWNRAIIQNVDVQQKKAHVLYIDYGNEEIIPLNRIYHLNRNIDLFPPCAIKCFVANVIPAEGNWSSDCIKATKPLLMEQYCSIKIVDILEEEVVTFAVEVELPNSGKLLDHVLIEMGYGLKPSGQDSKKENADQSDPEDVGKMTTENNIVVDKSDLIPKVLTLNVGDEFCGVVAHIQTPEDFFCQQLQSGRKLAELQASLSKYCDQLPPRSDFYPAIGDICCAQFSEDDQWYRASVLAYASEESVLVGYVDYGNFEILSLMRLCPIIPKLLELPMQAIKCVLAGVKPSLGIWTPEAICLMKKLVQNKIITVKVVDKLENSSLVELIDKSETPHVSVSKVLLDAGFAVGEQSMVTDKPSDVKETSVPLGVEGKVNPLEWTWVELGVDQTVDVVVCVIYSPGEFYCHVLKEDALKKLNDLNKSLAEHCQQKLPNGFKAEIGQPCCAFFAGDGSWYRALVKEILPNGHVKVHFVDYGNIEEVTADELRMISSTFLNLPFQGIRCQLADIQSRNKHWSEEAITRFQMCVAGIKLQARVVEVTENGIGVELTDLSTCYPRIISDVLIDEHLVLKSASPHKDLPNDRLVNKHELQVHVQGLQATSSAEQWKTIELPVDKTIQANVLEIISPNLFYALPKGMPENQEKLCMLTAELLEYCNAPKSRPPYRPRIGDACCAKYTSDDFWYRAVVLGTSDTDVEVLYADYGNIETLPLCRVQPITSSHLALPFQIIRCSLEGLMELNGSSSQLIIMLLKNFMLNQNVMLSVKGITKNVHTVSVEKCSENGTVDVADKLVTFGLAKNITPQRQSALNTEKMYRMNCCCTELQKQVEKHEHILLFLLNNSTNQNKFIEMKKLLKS
# B1: unnamed (peptide)
# chain: DGWGWDHIEIEMPYEE
# B2: unnamed (peptide)
# chain: AWSYLHGEWEWVQPVM
# B3: unnamed (peptide)
# chain: WVMPGMEELNIFENMF
# B4: unnamed (peptide)
# chain: EQLEPWLMPGQSQLFG
# B5: unnamed (peptide)
# chain: WHVWDPVMEVFDWPEM
# B6: unnamed (peptide)
# chain: DYMSHLFDTMSGVQFQ
# B7: unnamed (peptide)
# chain: YYWDTILVDNPEWHQL
# B8: unnamed (peptide)
# chain: MYDEWHMPDSYEVVVQ
# What was measured:
# Assay in all cases: phage ELISA signal ratio (GST-PRM binding over GST background); higher = stronger binding of peptide-phage to the PRM
# [1] = biological target: T1, ARID4A 568-634 Tudor-knot (domain begin …
# Protocol: (§1)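 Phage-displayed random hexadecapeptides (Cys-free, flanked by invariant Gly linkers, fused to the M13 P8 major coat protein) were selected over 5 rounds against GST-fused human PRM domains. Individual clones from rounds 4-5 were tested by phage ELISA, and positive clones binding the target but not GST were sequenced. Values are the ELISA signal ratio of target over background (GST); the background signal is given separately.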
# [2] = biological target: T2, SND1 650-910 TUDOR+SNase (domain begin …
# Protocol: as §1
# [3] = biological target: T3, ALDOA 1-364 Glycolytic (domain begin …
# Protocol: as §1
# [4] = biological target: T4, TDRD1 261-449 TUDOR (domain begin …
# Protocol: as §1
binder,measurement,setting,value
B1,phage ELISA signal ratio,[1],12.4
same,phage ELISA signal ratio,[2],8.36
B2,phage ELISA signal ratio,[3],14.5
B3,phage ELISA signal ratio,[1],3.49
B4,phage ELISA signal ratio,[1],9.13
B5,phage ELISA signal ratio,[3],18.1
B6,phage ELISA signal ratio,[1],6.29
same,phage ELISA signal ratio,[4],8.02
B7,phage ELISA signal ratio,[1],4.22
B8,phage ELISA signal ratio,[3],19.3
